This is an account of results in PubChem BioAssay (NCATS).

The structures appear in SMILES notation. A number with no mark means an inactive call. Results filed as inconclusive are left out. The source made the active and inactive calls. Unless noted, calls follow the shape of the dose curve; as a rule, active = well fitted curve in the direction sought with a large enough effect; inconclusive = small, poorly fitted or top-dose-only effect, or another doubt; inactive = no such curve, though single readings can be large; an effect the other way counts as inactive or inconclusive.

Test [1] concerns the target Guanine nucleotide-binding protein G(i) subunit alpha-1 (Homo sapiens) (UniProt P63096). Briefly: qHTS Assay for Inhibitors of RGS12 GoLoco Motif Activity (Green Fluorophore) (AID 879).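 Also: 0% = labeled peptide with Gαi1 and full inhibition = labeled peptide alone without protein; negative values mean loss of peptide binding seen as reduced polarization.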 A digest of the protocol: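 A drop in FITC polarization marked displacement of the FITC-tagged RGS12 GoLoco peptide (10 nM) from Gαi1 (50 nM). Compounds were incubated 10 min at room temperature in Tris pH 7.5 buffer containing 150 mM NaCl, 0.1 mM GDP and 0.05% NP40; unlabeled peptide titration served as control.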
(In general: In qHTS, concentration-response curves come from the screen itself.)

The nature of test [2]: qHTS Assay for Identification of Small Molecule Antagonists for NFkB Signaling Pathway (AID 895; active = well fitted inhibition curve with a large enough effect in the signal ratio, with a control signal flat, not every such curve was filed as active; the % refers to the signal ratio; also: potency is read from the fitted curve at half-maximal effect). The method in brief: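 Beta-lactamase reporter read-out (460 and 530 nm emission ratio, 405 nm excitation, 2 hrs substrate loading RT) after 5 hr stimulation with 10 pM TNF alpha in compound-treated NFkB-bla ME-180 cells in low-serum medium.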
Test [3] can be described thus: qHTS Assay for Identification of Small Molecule Agonists for Thrombopoietin (TPO) Signaling Pathway (AID 917). Also: % is scaled to controls: 0 for no effect and ±100 for the full control effect. The method in brief: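 Stimulation at the TPO EC50 (26 pM final) was used to detect activators. Ba/F3 mouse cells bearing human TPO receptor and a luciferase reporter under the Glycoprotein IIb promoter were exposed to compounds for 24 hrs at 37 C.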
Test [4] concerns the target Muscarinic acetylcholine receptor M1 (Rattus norvegicus) (UniProt P08482). Nature of the test: qHTS Assay for Antagonists of Acetylcholine Muscarinic M1 Receptor: Kinetic Measurement of Intracellular Calcium Response (AID 943). Also: nearly all actives have a fitted effect of over 75% in size. Also: potency is read from the fitted curve at half-maximal effect. The method in brief:
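Quantitative HTS in CHO-M1 (rat receptor) cells: 10 min compound exposure ahead of 100 nM carbachol, Fluo-4 fluorescence followed 4 min, value expressed as peak-to-basal ratio.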

For test [5] the target is unchanged. Briefly: qHTS Assay for Antagonists of Acetylcholine Muscarinic M1 Receptor: Measurement of IP-One Response (AID 944). Also: nearly all actives have a fitted effect of over 75% in size. Also: potency is read from the fitted curve at half-maximal effect. A digest of the protocol:
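Antagonism was measured as loss of carbachol-driven (EC80) IP1 accumulation in CHO cells carrying rat M1, using a homogeneous IP-One TR-FRET kit read at 620 and 665 nm.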

Test [6] has as its target Pyruvate kinase (Leishmania mexicana) (UniProt Q27686). Briefly: qHTS Validation Assay for Inhibitors of Leishmania Mexicana Pyruvate Kinase (AID 945).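 Also: 0% = DMSO only neutral control wells.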 A digest of the protocol:
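The enzyme is a highly purified E451W mutant of LmPYK used at 0.2 nM. It converts 0.5 mM PEP and 0.1 mM ADP over 1 h at room temperature; product ATP is quantified by luciferase luminescence relative to DMSO controls.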

Test [7] concerns the target Cytochrome P450 2C19 (Homo sapiens) (UniProt P33261). Briefly: qHTS Assay for Inhibitors and Substrates of Cytochrome P450 2C19 (AID 899). Also: nearly all actives have a fitted effect of over 60% in size. Also: potency is read from the fitted curve at half-maximal effect. The method in brief: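 Luminescence readout of luciferin formed from 10uM Luciferin-H EGE (KM level) by 5 nM CYP2C19 in 50mM KPO4. 60 min NADPH-driven reaction at 37C after 10 min compound preincubation; data scaled to 57uM ketoconazole inhibition.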

In test [8] the target is Cytochrome P450 3A4 (Homo sapiens) (UniProt P08684). Nature of the test: qHTS Assay for Inhibitors and Substrates of Cytochrome P450 3A4 (AID 884). Also: nearly all actives have a fitted effect of over 50% in size. Also: potency is read from the fitted curve at half-maximal effect. The method in brief:
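Luminescent readout of luciferin produced by CYP3A4 (20 nM) dealkylation of Luciferin-PPXE, 25 uM (its KM). NADPH-driven reaction ran 60 min at RT after 10 min compound preincubation; data scaled to 57 uM ketoconazole as 100% inhibition.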

The nature of test [9]: Confirmation and Secondary Assay for Modulators of Hemoglobin Beta Chain Splicing at IVS2 654 locus (AID 910).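 Also: HeLa cells stably carrying EGFP split by mutant beta-globin IVS2-654 intron; per-well total GFP intensity by laser scanning cytometry after 2-day treatment; % of control where 0% means no effect.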 A digest of the protocol:
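Readout: per-well total peak green fluorescence (488 nm ex, 500–520 nm em) from objects 5–250 µm, reflecting correct splicing of an EGFP-654 reporter. Compounds were applied for 2 days at 37 °C to overnight-plated HeLa EGFP-654 cells; controls were DMSO and 500 nM IVS2-654 PNA.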

Test [10] can be described thus: Confirmation and Secondary Assay for Modulators of Hemoglobin Beta Chain Splicing at IVS2 705 locus (AID 930).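 Also: HeLa cells stably expressing the EGFP-705 splicing reporter; GFP fluorescence per well restored by corrected splicing of the IVS2-705 intron in EGFP; series mostly up to about 46 µM; % of control where 0% means no effect.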 A digest of the protocol: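 Splice-correction reporter: EGFP cDNA split by beta-globin intron 2 bearing the 705 mutation, stably in HeLa. Compound incubation 2 days, 37C; fluorescent objects 5-250 µm summed per well.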
For test [11], the target named is Cytochrome P450 2D6 (Homo sapiens) (UniProt P10635). Briefly: qHTS Assay for Inhibitors and Substrates of Cytochrome P450 2D6 (AID 891). Also: nearly all actives have a fitted effect of over 60% in size. Also: potency is read from the fitted curve at half-maximal effect. A digest of the protocol:
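Luminescent read-out of luciferin formed by 5 nM human CYP2D6 demethylating 30 uM Luciferin-ME EGE (Km level) over 60 min at room temperature after NADPH regeneration addition. Data normalized to full inhibition by 1.43 uM quinidine.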

Test [12] is described as follows: qHTS Assay for Identification of Small Molecule Agonists for Hypoxia Response Element Signaling Pathway (AID 914; active = well fitted activation curve with a large enough effect in the signal ratio, with a control signal flat, not every such curve was filed as active; the % refers to the signal ratio; also: % of control where 0% means no effect). The following applies: ME-180 (cervical carcinoma) HRE-bla reporter, beta-lactamase ratio, CoCl2, 17 h; active compounds read high. A digest of the protocol: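 Cells were plated overnight, pin-dosed with compound in a titration series, co-stimulated with EC50 CoCl2 and incubated 17 hours at 37 degrees Celsius. CCF4 substrate was then loaded, and AC50 values came from the 460nm/530nm ratio.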

Test [13] deals with Cytochrome P450 2C9 (Homo sapiens) (UniProt P11712). Briefly: qHTS Assay for Inhibitors and Substrates of Cytochrome P450 2C9 (AID 883). Also: % is scaled to controls: 0 for no effect and ±100 for the full control effect; nearly all actives have a fitted effect of over 60% in size. A digest of the protocol:
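Luminescent read-out of deoxyluciferin hydroxylation, normalized to 57uM sulphaphenazole (AC100). Reaction: 10nM enzyme, 100uM Luciferin-H (equal to KM), 25mM KPO4, 10 min compound preincubation, then 60 min with NADPH regeneration, both at 37C.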

Test [14] can be described thus: qHTS Assay for Identification of Small Molecule Antagonists for Thrombopoietin (TPO) Signaling Pathway (AID 918). Also: potency is read from the fitted curve at half-maximal effect; nearly all actives have a fitted effect of over 60% in size. The following applies: TPO-dependent cell signaling reporter, antagonist mode. The method in brief:
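Antagonist mode at EC50 TPO (26 pM) in IL-3-free medium; murine Ba/F3 cells with human TPO receptor and GPIIb-promoter luciferase, 24 hrs at 37 C before luminescent detection.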

Cytochrome P450 2D6 (Homo sapiens), sequence (P10635 whole entry, looked up): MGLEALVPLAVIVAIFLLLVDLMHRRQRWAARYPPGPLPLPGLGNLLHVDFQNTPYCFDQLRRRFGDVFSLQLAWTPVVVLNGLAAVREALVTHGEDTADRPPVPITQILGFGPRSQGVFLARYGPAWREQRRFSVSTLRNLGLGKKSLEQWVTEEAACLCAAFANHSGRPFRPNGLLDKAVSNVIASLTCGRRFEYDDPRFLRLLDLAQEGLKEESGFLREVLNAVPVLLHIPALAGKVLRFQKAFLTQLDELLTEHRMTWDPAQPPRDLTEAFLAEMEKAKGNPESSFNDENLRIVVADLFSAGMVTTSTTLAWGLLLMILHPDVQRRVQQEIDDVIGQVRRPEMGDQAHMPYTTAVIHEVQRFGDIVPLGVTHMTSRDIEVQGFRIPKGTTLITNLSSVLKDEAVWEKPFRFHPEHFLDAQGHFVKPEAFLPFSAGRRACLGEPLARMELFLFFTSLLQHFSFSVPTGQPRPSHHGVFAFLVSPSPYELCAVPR
Cytochrome P450 2C19 (Homo sapiens), sequence (P33261 whole entry, looked up): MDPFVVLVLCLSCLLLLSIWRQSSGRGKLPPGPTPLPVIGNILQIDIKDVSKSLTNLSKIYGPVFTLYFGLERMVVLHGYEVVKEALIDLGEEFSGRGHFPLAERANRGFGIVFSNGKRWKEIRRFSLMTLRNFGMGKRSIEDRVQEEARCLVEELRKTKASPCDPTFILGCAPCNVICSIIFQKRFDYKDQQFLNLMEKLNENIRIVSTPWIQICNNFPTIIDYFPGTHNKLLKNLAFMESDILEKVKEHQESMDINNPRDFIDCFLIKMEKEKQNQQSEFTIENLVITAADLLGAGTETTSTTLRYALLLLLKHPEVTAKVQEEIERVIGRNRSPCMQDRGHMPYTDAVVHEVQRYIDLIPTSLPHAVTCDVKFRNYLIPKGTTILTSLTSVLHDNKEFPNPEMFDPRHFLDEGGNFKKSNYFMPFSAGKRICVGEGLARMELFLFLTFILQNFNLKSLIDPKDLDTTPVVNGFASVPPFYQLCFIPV
Guanine nucleotide-binding protein G(i) subunit alpha-1 (Homo sapiens), sequence (P63096 whole entry, looked up): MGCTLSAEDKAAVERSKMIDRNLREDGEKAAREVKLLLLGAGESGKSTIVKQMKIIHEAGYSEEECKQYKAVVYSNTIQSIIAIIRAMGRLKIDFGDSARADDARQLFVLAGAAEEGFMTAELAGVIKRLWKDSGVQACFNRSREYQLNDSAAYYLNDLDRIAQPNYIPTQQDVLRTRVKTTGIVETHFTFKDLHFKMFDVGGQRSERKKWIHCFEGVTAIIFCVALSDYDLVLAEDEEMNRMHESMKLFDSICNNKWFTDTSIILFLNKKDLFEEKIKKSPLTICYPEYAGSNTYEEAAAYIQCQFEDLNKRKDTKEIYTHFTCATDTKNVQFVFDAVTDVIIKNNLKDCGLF
Muscarinic acetylcholine receptor M1 (Rattus norvegicus), sequence (P08482 whole entry, looked up): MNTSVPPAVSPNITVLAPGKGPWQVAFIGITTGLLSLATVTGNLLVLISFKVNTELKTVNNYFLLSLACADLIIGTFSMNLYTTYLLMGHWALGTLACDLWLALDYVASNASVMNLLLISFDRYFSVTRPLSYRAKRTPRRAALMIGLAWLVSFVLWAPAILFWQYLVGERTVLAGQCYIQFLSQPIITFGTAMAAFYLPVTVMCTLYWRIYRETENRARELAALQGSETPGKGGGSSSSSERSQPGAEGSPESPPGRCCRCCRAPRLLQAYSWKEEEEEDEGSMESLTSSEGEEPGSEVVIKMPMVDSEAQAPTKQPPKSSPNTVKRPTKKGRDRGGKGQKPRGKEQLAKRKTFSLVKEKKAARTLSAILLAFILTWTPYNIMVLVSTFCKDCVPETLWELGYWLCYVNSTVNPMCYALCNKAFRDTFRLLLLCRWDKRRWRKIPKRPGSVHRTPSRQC
Cytochrome P450 3A4 (Homo sapiens), sequence (P08684 whole entry, looked up): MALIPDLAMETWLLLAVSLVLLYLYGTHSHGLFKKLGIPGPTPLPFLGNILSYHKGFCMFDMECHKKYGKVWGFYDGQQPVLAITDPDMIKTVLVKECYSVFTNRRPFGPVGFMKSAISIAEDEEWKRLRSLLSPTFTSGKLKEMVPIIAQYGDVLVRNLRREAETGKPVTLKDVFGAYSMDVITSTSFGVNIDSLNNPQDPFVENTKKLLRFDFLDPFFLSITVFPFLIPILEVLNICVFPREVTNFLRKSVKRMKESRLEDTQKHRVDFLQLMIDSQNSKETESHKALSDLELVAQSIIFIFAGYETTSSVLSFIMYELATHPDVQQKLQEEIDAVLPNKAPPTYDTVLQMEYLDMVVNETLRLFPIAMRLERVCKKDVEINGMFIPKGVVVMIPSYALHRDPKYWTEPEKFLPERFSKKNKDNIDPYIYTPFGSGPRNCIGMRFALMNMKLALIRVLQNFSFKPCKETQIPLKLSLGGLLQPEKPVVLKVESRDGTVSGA
Pyruvate kinase (Leishmania mexicana), sequence (Q27686 2-499 E452W): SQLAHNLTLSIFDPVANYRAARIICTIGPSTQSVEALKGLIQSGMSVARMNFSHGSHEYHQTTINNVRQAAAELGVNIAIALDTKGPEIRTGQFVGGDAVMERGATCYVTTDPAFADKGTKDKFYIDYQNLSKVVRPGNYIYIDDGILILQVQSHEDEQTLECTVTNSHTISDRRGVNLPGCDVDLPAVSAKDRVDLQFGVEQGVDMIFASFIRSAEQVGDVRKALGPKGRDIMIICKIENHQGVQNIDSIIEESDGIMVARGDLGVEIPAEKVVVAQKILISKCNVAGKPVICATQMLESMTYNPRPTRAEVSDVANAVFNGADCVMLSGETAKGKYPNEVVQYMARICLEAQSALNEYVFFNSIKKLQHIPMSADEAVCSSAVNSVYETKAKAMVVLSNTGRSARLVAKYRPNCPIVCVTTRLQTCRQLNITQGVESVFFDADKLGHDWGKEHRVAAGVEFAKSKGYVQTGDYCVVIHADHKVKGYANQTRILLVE
Cytochrome P450 2C9 (Homo sapiens), sequence (P11712 whole entry, looked up): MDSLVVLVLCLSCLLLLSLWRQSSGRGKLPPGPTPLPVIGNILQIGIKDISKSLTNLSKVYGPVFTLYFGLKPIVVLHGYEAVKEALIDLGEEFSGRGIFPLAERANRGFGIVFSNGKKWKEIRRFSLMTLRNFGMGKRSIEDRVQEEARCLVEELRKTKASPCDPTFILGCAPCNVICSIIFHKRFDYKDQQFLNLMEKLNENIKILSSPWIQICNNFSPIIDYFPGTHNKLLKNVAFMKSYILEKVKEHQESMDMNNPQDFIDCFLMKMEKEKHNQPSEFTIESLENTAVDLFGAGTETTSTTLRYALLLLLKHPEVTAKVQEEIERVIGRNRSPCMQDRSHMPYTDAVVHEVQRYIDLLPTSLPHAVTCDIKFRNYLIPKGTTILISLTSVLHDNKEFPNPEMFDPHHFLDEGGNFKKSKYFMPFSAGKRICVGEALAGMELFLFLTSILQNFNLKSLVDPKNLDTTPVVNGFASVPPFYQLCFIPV

For the compound `NC(=NCCC[C@H](N)C(=O)O)N[N+](=O)[O-]`, the compound was called inactive in test [1], in test [3] and in test [6]. In addition, the Potency entry in test [2], in test [4] and in [5] was “inactive” throughout.

Take `CCCN1CCO[C@@H]2c3cc(O)ccc3OC[C@H]21`: the call in test [1], in test [3] and in [6] was inactive. Further, the Potency entry in test [2], in [7] and in [5] was “inactive” throughout.

Turning to `C#CC1(O)CCC2C3CCC4=CC(=O)CCC4(C)C3CCC21C` (stereo not given), the Potency result in [8] and in [9] was “inactive” in each case. The call in test [10] was inactive.

Turning to `CC(C)Oc1cccnc1N(C)C1CCN(Cc2ccccc2)CC1`, the compound was called inactive in test [1], in [3] and in test [6]. Moreover, in test [11], the Potency is 7.94 µM (active). For the same compound, the activation in [12] is -11.6%.

Consider `O=c1cccc2n1CC1CNC[C@H]2C1`, for which the Potency result in [13], in [11] and in test [7] was “inactive” in each case.

Consider `CCn1cc(C(=O)O)c(=O)c2cc3c(cc21)OCO3`, for which the Potency entry in test [11] is “inactive”.

With `O=C(O)CCCOc1ccc(Cl)cc1Cl`, the Potency entry in test [8] and in test [9] was “inactive” each time. In test [10], the outcome was inactive.

`NCCc1c[nH]c2ccccc12`: the compound was classed as inactive in [1], in test [3], in test [10] and in [6]. Moreover, the Potency entry in test [8], in test [9], in [4] and in test [5] was “inactive” each time. In test [2], the Potency was 12.6 µM (active). Also, the activation in [12] is -27.7%.

`C[C@@H]1O[C@H](C[N+](C)(C)C)C[C@H]1O`: the outcome in test [1], in [3] and in test [6] was inactive. Further, the Potency result in test [2], in [4] and in test [5] was “inactive” in each case.

For the compound `S=C(NC1CCCCC1)N1CCC(c2cnc[nH]2)CC1`, the result in [1] and in test [6] was inactive.

As for `CCCN1CCC[C@H](c2cccc(O)c2)C1`, the compound was classed as inactive in test [1], in [3] and in test [6]. The Potency result in [5] is “inactive”.

In the case of `COc1ccc(C(=O)c2c(C)n(CCN3CCOCC3)c3cc(I)ccc23)cc1`, the Potency in [8] is 5.01 µM (active).

On to `Clc1cnc(Oc2ccc(Oc3ncc(Cl)cc3Cl)cc2)c(Cl)c1`, for which the call in [1], in test [3] and in [6] was inactive. Further, the Potency entry in test [13] and in [5] was “inactive” throughout.

On to `C#CCOC(=O)C1=CCCN(C)C1`, for which the call in [1] and in [6] was inactive. The Potency entry in test [4] and in test [5] was “inactive” throughout.

`COc1cc2c(cc1OC)[C@@H]1C(=O)c3ccc4c(c3O[C@@H]1CO2)C=CC(C)(C)O4`: the Potency in test [11] was 0.0631 µM (active); in test [7] it was 5.01 µM (active).

Consider `NC(=O)c1ccc(-c2nc(-c3ccc4c(c3)OCO4)c(-c3ccccn3)[nH]2)cc1`, for which, in test [7], the Potency was 2.51 µM (active).

As to `c1ccc(CCCN2CCN(CCOC(c3ccccc3)c3ccccc3)CC2)cc1`, the call in [1] and in test [6] was inactive. Moreover, the Potency in test [4] was 891 nM (active); in test [5] it was 8.91 µM (active).

For the compound `CNCCc1c[nH]c2ccc(O)cc12`, the compound was called inactive in [1], in [3] and in [6]. Further, the Potency result in test [8], in test [2], in test [4] and in test [5] was “inactive” in each case.

Turning to `CC(Cc1ccc(O)cc1)NCC(O)c1cc(O)cc(O)c1` (stereo not given), the Potency result in test [9] was “inactive”. In addition, the result in test [10] was inactive.

`CC[C@@H]1C(=O)OC[C@@H]1Cc1cncn1C`: the Potency in test [8] was 12.6 µM (active).

As for `CN[C@@H]1C[C@@H](c2ccc(Cl)c(Cl)c2)c2ccccc21`, the outcome in [1] and in test [6] was inactive. The Potency in test [2] is 8.91 µM (active); in [14], 12.6 µM (active); in [4] it was 2240 nM (active). For the same compound, the Potency entry in test [5] was “inactive”.

On to `COc1ccc2c(c[n+](C)c3c4cc5c(cc4ccc23)OCO5)c1OC`, for which the outcome in test [1] and in [6] was inactive. Further, the Potency in test [2] is 11.2 µM (active); in test [14], 2 µM (active); in [5], 35.5 µM (active). In addition, in test [4], the Potency entry was “inactive”.

Take `O=C(O)Cc1cnc[nH]1`: the result in [1], in test [3] and in test [6] was inactive. Also, the activation in test [12] was 7.21%. The Potency entry in test [5] is “inactive”.

For the compound `Cc1c(C(=O)c2cccc3ccccc23)c2cccc3c2n1[C@H](CN1CCOCC1)CO3`, the call in test [1] and in test [6] was inactive. Moreover, the Potency in test [14] was 12.6 µM (active).

As to `C[C@]12N[C@H](Cc3ccccc31)c1ccccc12`, the result in test [1], in [3] and in test [6] was inactive. The Potency result in test [2] was “inactive”.
